Measurements as given in PubChem BioAssay AID1626 (SRMLSC, 2009).
The campaign covered roughly 220,000 compounds. About 2,000 (0.91%) were called active. About 2% were inconclusive and are not listed. The list is a sample of the results. Results with a measured potency or affinity are listed apart. A number with no mark means an inactive call. Cut-off read from the data, not from the text of the source: inconclusive = inhibition above about 80% without an active follow-up result; inactive = below that; test concentration not stated here.

Experiment: M. tuberculosis H37Rv growth inhibitors, H37Rv strain (AID 1626);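 note: bacteria incubated seven days before Alamar blue readout; 0% = bacteria only wells and 100% = bacteria with antibiotic wells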
Details: active compounds read high, concentration not given here

Row | Compound | inhibition [%]
1 | CC(C)N(C(=O)CC1ON(C)C(=O)N1c1ccc(Cl)cc1)C(C)C (stereo not given) | -4.4
2 | CCOC(=O)C1=C(c2ccccc2)N=c2s/c(=C\c3cc(OC)c(OC)c(OC)c3)c(=O)n2C1c1cccs1 (stereo not given) | -2.92
3 | CCOC(=O)C1=C(C)N=c2s/c(=C/c3ccccc3)c(=O)n2C1c1ccc(OC)c(OC)c1 (stereo not given) | 1
4 | S=C(NCCc1ccccc1)Nc1ccccc1N1CCOCC1 | 0.99
5 | COc1ccc([N+](=O)[O-])cc1NC(=O)C(C)OC(=O)c1cccnc1Cl (stereo not given) | -2.19
6 | CC1=C(C(=O)Nc2ccccn2)C(c2ccc(Cl)cc2)NC(=S)N1 (stereo not given) | -5.44
7 | CCOC(=O)c1cnc(Nc2nc3ccccc3o2)nc1CSC(=S)N(CC)CC | -2.38
8 | CCOC(=O)c1cnc(Nc2nc3ccccc3o2)nc1CSc1ncccn1 | 0.18
9 | O=C1c2cc(O)cc(O)c2C(=O)c2c1cc(O)c([C@@H](CO)CCO)c2O | -0.07
10 | Cc1cc(NC(=O)CCCC(=O)N(c2ccccc2)C(C(=O)NC2CCCCC2)c2cccs2)no1 (stereo not given) | -3.8
11 | Cc1ccc([N+](=O)[O-])cc1N(CC(=O)NC1CCCC1)S(C)(=O)=O | 1.23
12 | Cc1c(/C=N\NC(=O)C2COc3ccccc3O2)c2ccccc2n1C (stereo not given) | 10.6
13 | C#CCNC(=O)C1=C[C@@H](C2CC2)[C@H](CCCO)[C@@H](OCC)O1 | -9.56
14 | O=C(Nc1nnc(-c2ccncc2)o1)C1CCCCC1 | 0.18
15 | CC(=O)Nc1nnc(-c2ccc(Cl)s2)o1 | 2.92
16 | O=C(Nc1nnc(-c2ccco2)o1)C1CCCCC1 | 3.01
17 | CCC(=O)Nc1nnc(-c2ccc(Cl)s2)o1 | 13.6
18 | Cc1cc(C(=O)COc2ccc(Cl)cc2Br)c(C)n1C | -4.24
19 | CCN(CC)C(=O)C1CCCN(c2ccc([N+](=O)[O-])cc2/C=N/NC(=O)c2ccccc2)C1 (stereo not given) | 9.19
20 | Cc1ccc(CNC(=O)CCc2nc(-c3cccs3)no2)cc1 | 6.02

Row | Compound | inhibition [%]
21 | CCN(CC)S(=O)(=O)c1ccc(NS(=O)(=O)CC23CCC(CC2=O)C3(C)C)cc1 (stereo not given) | -3.32
22 | C=CCNC(=O)c1ccc(-n2cccc2)cc1 | 8.71
23 | N#Cc1ccc(NC(=O)N2CCC(c3nc4c(nnn4Cc4cccc(Cl)c4)c(=O)[nH]3)CC2)cc1 | 69
24 | O=C(Nc1ccc(F)cc1)N1CCC(c2nc3c(nnn3Cc3cccc(Cl)c3)c(=O)[nH]2)CC1 | 64.2
25 | N/C(=N\OC(=O)CCc1ccccc1)c1ccccc1Cl | 14.4
26 | COc1cc(CNC(C)(C)CO)cc(Br)c1OCc1ccc(Cl)cc1Cl | 62.5
27 | COc1cc(CNC(C)(C)CO)cc(Br)c1OCc1ccc(Cl)cc1 | 9.24
28 | COC(=O)CCC(=O)OC1(C)C(=O)C2=CN(Cc3ccco3)C(c3ccc(OC)cc3)=CC2=C(Br)C1=O (stereo not given) | 1.66
29 | CCCc1cc(C(=O)Nc2nnc(C)s2)cs1 | 1.88
30 | O=C(Nc1ccncc1)c1sc2ccccc2c1Cl | 2.92
31 | CCC(=O)Nc1cccc(C(=O)Nc2nccs2)c1 | 2.64
32 | Cc1cnc(NC(=O)c2sc3ccccc3c2Cl)s1 | 3.19
33 | O=C(COC(=O)c1ccccn1)Nc1nccs1 | -5.49
34 | O=C(Nc1nccs1)c1cnccn1 | -1.5
35 | Cc1onc(-c2c(F)cccc2Cl)c1C(=O)Nc1nccs1 | 6.17
36 | COC(=O)c1nc(N)sc1-c1ccc(OC)cc1 | -1.47
37 | CCCS(=O)(=O)N1CCN(Cc2ccc([N+](=O)[O-])cc2)CC1 | 5.19
38 | COc1ccc(CNC(=O)COC(=O)c2ccc(Br)cc2)cc1 | 5.06
39 | CN(C)NC(=O)C(NC(=O)c1ccccc1)C12CC3CC(CC(C3)C1)C2 (stereo not given) | -4.07
40 | CCn1c(=O)c(C(=O)CN2CCCc3ccccc32)c(N)n(Cc2ccccc2)c1=O | -5.75

Row | Compound | inhibition [%]
41 | COc1ccc(-c2nnc3n2C(C)(C)Cc2cc(OC)c(OC)cc2-3)cc1 | 3.77
42 | COc1ccc(NS(=O)(=O)c2ccc(O)c(C(=O)OCC(=O)NC(C)C3CC4CCC3C4)c2)cc1 (stereo not given) | -0.76
43 | COC(=O)[C@@H](NC(=O)Nc1ccc(OC)cc1)C(C)C | 2.16
44 | CCc1ccc(NC(=O)c2ccccc2Br)cc1 | 6.96
45 | CC(SC1CCCC1)C(=O)NC(C)(C#N)C(C)C (stereo not given) | -2.88
46 | CC(C)(C)NC(=O)C1CCC(CNc2c(N3CCCCC3)c(=O)c2=O)CC1 (stereo not given) | -2.67
47 | COc1ccc(NC(=O)CN2CCN(C3c4ccccc4-c4ccccc43)CC2)cc1 | 18.1
48 | COc1ccc(NC(=O)CN2CCN(C3c4ccccc4-c4ccccc43)CC2)c(OC)c1 | 28.6
49 | CCOc1ccc(NC(=O)CN2CCN(CC(=O)Nc3ccc(F)cc3)CC2)cc1 | 9.61
50 | CCOc1ccc(NC(=O)CN2CCN(CC(=O)Nc3ccc(F)c(F)c3)CC2)cc1 | 10.7
51 | COc1ccc(C(=O)N[C@H](C(=O)OCc2cc(=O)oc3cc(C)ccc23)C(C)C)cc1 | 9.93
52 | Cc1cccc(C)c1OCCCCn1cnc2ccccc2c1=O | -6.94
53 | CCOC(=O)N1CCN(C(=O)CCCn2c(=O)[nH]c3ccccc3c2=O)CC1 | 1.26
54 | COC(=O)C1=C(C)NC(C)=C(C(=O)OC)C1C1CC=CCC1 (stereo not given) | 5.42
55 | Cc1cccn2cc(-c3cccc(NC(=O)c4cccs4)c3)nc12 | 2.98
56 | COc1ccc(-c2cc(C(=O)OC3CCOC3=O)c3ccccc3n2)cc1OC (stereo not given) | -3.98
57 | CCOC(=O)N1CCN(C(=O)CSc2ccc(-c3ccccc3OC)nn2)CC1 | 3.28
58 | COC(=O)c1ccc(Cl)c(S(=O)(=O)N2CCCC2)c1 | 4.58
59 | C=C(C)C1Cc2c(C)nn(-c3cccc4ccccc34)c2C1 (stereo not given) | 13.7
60 | C=C(C)C1Cc2c(C)nn(-c3ccccc3)c2C1 (stereo not given) | 3.68
